“And” between values parts separate entries of the source, which are not always exact repeats. Equal values may be shown once. More than one record can exist for a structure, and the calls need not agree. The source made the active and inactive calls. How the source made its calls: active means hit-call score of the fitted dose curve at least 0.9, where 1 is the maximum; inactive means score below 0.9.

Read-out in test [1]: Interleukin-6 (IL6), IL6 (gene 3569)
As to the kind of experiment: BSK_CASM3C_IL6: BioMAP Diversity Plus: CASM3C Assay for Interleukin-6 (IL6) Biomarker Activity for (AID 2283040). Particulars: primary human coronary artery smooth muscle cells; actives raise or lower the signal.

Read-out in test [2]: Tissue plasminogen activator (tPA), PLAT (gene 5327)
As to the kind of experiment: BSK_BE3C_tPA: BioMAP Diversity Plus: BE3C Assay for Tissue plasminogen activator (tPA) Biomarker Activity (AID 2283041).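 On outcome: tPA level quantified by ELISA one day after compound addition.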 The conditions noted are these: primary human bronchial epithelial cells; actives raise or lower the signal. The essentials:
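Human primary bronchial epithelial cells were dosed with chemical and tPA biomarker levels measured by ELISA 24 hours later. Activity was fitted bidirectionally against DMSO as negative control and baseline.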

Read-out in test [3]: Interleukin-8 (IL8), CXCL8 (gene 3576)
As to the kind of experiment: BSK_CASM3C_IL8: BioMAP Diversity Plus: CASM3C Assay for Interleukin-8 (IL8) Biomarker Activity (AID 2283042).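 Further: IL-8 protein level quantified by ELISA.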 Particulars: primary human coronary artery smooth muscle cells; actives raise or lower the signal.

Read-out in test [4]: Human Leukocyte Antigen - DR isotype (HLADR), HLA-DRA (gene 3122)
As to the kind of experiment: BSK_CASM3C_HLADR: BioMAP Diversity Plus: CASM3C Assay for Human Leukocyte Antigen - DR isotype (HLADR) Biomarker Activity (AID 2283043).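 Further: cell-surface HLA-DR protein level quantified by ELISA.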 The conditions noted are these: primary human coronary artery smooth muscle cells; actives raise or lower the signal.

Read-out in test [5]: Macrophage colony-stimulating factor (MCSF), CSF1 (gene 1435)
As to the kind of experiment: BSK_CASM3C_MCSF: BioMAP Diversity Plus: CASM3C Assay for Macrophage colony-stimulating factor (MCSF) Biomarker Activity (AID 2283044).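 Further: M-CSF protein amount quantified by ELISA after 24 h exposure.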 The conditions noted are these: primary human coronary artery smooth muscle cells; actives raise or lower the signal.

Read-out in test [6]: Low-density lipoprotein receptor (LDLR), LDLR (gene 3949)
As to the kind of experiment: BSK_CASM3C_LDLR: BioMAP Diversity Plus: CASM3C Assay for Low-density lipoprotein receptor (LDLR) Biomarker Activity (AID 2283045).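 Further: LDLR protein level on the cell surface quantified by ELISA.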 The conditions noted are these: primary human coronary artery smooth muscle cells; actives raise or lower the signal.

Read-out in test [7]: Monocyte Chemoattractant Protein-1 (MCP1), CCL2 (gene 6347)
As to the kind of experiment: BSK_CASM3C_MCP1: BioMAP Diversity Plus: CASM3C Assay for Monocyte Chemoattractant Protein-1 (MCP1) Biomarker Activity (AID 2283046).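 Further: MCP-1 level quantified by ELISA 24 h after dosing.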 The conditions noted are these: primary human coronary artery smooth muscle cells; actives raise or lower the signal.

Test [8] in a line: BSK_CASM3C_Proliferation: Cell Proliferation Assessment in the BioMAP Diversity Plus: CASM3C Assay (AID 2283047).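 Further: sulforhodamine B total protein stain as relative cell number at 560 nm; sub-confluent cells exposed 48 h before staining; fitted both ways against DMSO so gain or loss of cell number.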 Particulars: primary human coronary artery smooth muscle cells.
Read-out in test [9]: Monokine induced gamma interferon (MIG), CXCL9 (gene 4283)
As to the kind of experiment: BSK_CASM3C_MIG: BioMAP Diversity Plus: CASM3C Assay for Monokine induced gamma interferon (MIG) Biomarker Activity (AID 2283048).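 Further: MIG protein level measured by ELISA.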 The conditions noted are these: primary human coronary artery smooth muscle cells; actives raise or lower the signal.

Read-out in test [10]: serum amyloid A (SAA), SAA1 (gene 6288)
As to the kind of experiment: BSK_CASM3C_SAA: BioMAP Diversity Plus: CASM3C Assay for serum amyloid A (SAA) Biomarker Activity (AID 2283049).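 Further: SAA protein level quantified by ELISA.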 The conditions noted are these: primary human coronary artery smooth muscle cells; actives raise or lower the signal.

Test [11] in a line: BSK_CASM3C_SRB: Viability Assessment in the BioMAP Diversity Plus: CASM3C Assay (AID 2283050).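 Further: total protein by SRB staining as cytotoxicity measure in parallel cultures.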 The conditions noted are these: primary human coronary artery smooth muscle cells.
Read-out in test [12]: Thrombomodulin, THBD (gene 7056)
As to the kind of experiment: BSK_CASM3C_Thrombomodulin: BioMAP Diversity Plus: CASM3C Assay for Thrombomodulin Biomarker Activity (AID 2283051).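 Further: thrombomodulin protein level measured by ELISA 24 h after dosing.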 Particulars: primary human coronary artery smooth muscle cells; actives raise or lower the signal.

Read-out in test [13]: Tissue Factor, F3 (gene 2152)
As to the kind of experiment: BSK_CASM3C_TissueFactor: BioMAP Diversity Plus: CASM3C Assay for Tissue Factor Biomarker Activity (AID 2283052).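 Further: cell surface tissue factor protein level read by ELISA.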 The conditions noted are these: primary human coronary artery smooth muscle cells; actives raise or lower the signal.

Read-out in test [14]: Interferon-gamma inducible Protein 10 (IP10), CXCL10 (gene 3627)
As to the kind of experiment: BSK_hDFCGF_IP10: BioMAP Diversity Plus: hDFCGF Assay for Interferon-gamma inducible Protein 10 (IP10) Biomarker Activity (AID 2283053). Particulars: primary human foreskin fibroblasts; actives raise or lower the signal. In short, it runs like this: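 Human foreskin fibroblast primary cells (hDFCGF system) were dosed with chemical and assayed at 24 h; IP-10 measured by ELISA. Activity fitted bidirectionally relative to DMSO negative control as baseline.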

Read-out in test [15]: Urokinase-type plasminogen activator receptor (uPAR), PLAUR (gene 5329)
As to the kind of experiment: BSK_CASM3C_uPAR: BioMAP Diversity Plus: CASM3C Assay for Urokinase-type plasminogen activator receptor (uPAR) Biomarker Activity (AID 2283054).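 Further: cell-surface uPAR protein level quantified by ELISA.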 The conditions noted are these: primary human coronary artery smooth muscle cells; actives raise or lower the signal.

Read-out in test [16]: Vascular cell adhesion molecule 1 (VCAM1), VCAM1 (gene 7412)
As to the kind of experiment: BSK_CASM3C_VCAM1: BioMAP Diversity Plus: CASM3C Assay for Vascular cell adhesion molecule 1 (VCAM1) Biomarker Activity (AID 2283055).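 Further: VCAM-1 protein level quantified by ELISA on the cells.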 The conditions noted are these: primary human coronary artery smooth muscle cells; actives raise or lower the signal.

Read-out in test [17]: Collagen III, COL3A1 (gene 1281)
As to the kind of experiment: BSK_hDFCGF_CollagenIII: BioMAP Diversity Plus: hDFCGF Assay for Collagen III Biomarker Activity (AID 2283056). The conditions noted are these: primary human foreskin fibroblasts; actives raise or lower the signal. The essentials: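 Response relative to DMSO, fitted in both directions, reflects ELISA-measured collagen III in human primary skin fibroblasts 24 h after compound addition.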

Read-out in test [18]: Epidermal growth factor receptor (EGFR), EGFR (gene 1956)
As to the kind of experiment: BSK_hDFCGF_EGFR: BioMAP Diversity Plus: hDFCGF Assay for Epidermal growth factor receptor (EGFR) Biomarker Activity (AID 2283057). The conditions noted are these: primary human foreskin fibroblasts; actives raise or lower the signal. In short, it runs like this:
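Primary human foreskin fibroblasts were exposed to compound for 24 h, after which cell-surface EGFR was quantified by ELISA. Activity was fitted bidirectionally against the DMSO negative control as baseline.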

Read-out in test [19]: Interleukin-8 (IL8), CXCL8 (gene 3576)
As to the kind of experiment: BSK_hDFCGF_IL8: BioMAP Diversity Plus: hDFCGF Assay for Interleukin-8 (IL8) Biomarker Activity (AID 2283058). Particulars: primary human foreskin fibroblasts; actives raise or lower the signal. In short, it runs like this:
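Fibroblast monolayers (human foreskin, hDFCGF) received test chemical for 24 h before ELISA detection of IL-8; either increases or decreases relative to DMSO count as activity.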

The nature of test [20]: BSK_hDFCGF_Proliferation: Cell Proliferation Assessment in the BioMAP Diversity Plus: hDFCGF Assay (AID 2283059).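 Further: curves fitted for both rise and fall of signal versus DMSO baseline.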 Particulars: primary human foreskin fibroblasts. The essentials:
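Steps: dose primary human dermal fibroblasts (foreskin); […] fix in 10% TCA; stain with 0.1% SRB; read 560 nm; fit gain or loss of signal against DMSO.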

For `CCCSP(=O)(OCC)SCCC`, the result in [1], in test [2], in test [3], in test [4], in test [5] and in [6] was inactive. Also, the result in [7], in [8], in [9], in [10], in test [11] and in test [12] was inactive. Moreover, the result in test [13], in test [14], in [15], in test [16], in test [17] and in [18] was inactive. In test [19], the result was inactive.

Take `O=[N+]([O-])c1cc(C(F)(F)F)c(Cl)c([N+](=O)[O-])c1Nc1ncc(C(F)(F)F)cc1Cl`: the AC50 in test [1] was 3.6 µM (active); in test [2], 20 µM (active); in [3], 4.49 µM (active) and 10.8 µM (active); in [4], 2.16 µM (active) and 10 µM (active); in [5] it was 1.72 µM (active) and 6.05 µM (active); in test [7], 4.23 µM (active) and 9.83 µM (active). In addition, the AC50 is 2.28 µM (active) and 1.22 µM (active) in test [8]; 3.98 µM (active) and 8.05 µM (active) in test [9]; 3.5 µM (active) and 6.78 µM (active) in test [10]; 2.04 µM (active) and 5.51 µM (active) in test [11]; 5.69 µM (active) in [13]; 2.13 µM (active) and 7.1 µM (active) in [14]. The AC50 is 3.29 µM (active) and 5.5 µM (active) in test [15]; 2.86 µM (active) and 7.2 µM (active) in [16]; 1.92 µM (active) and 5.48 µM (active) in test [18]; 2.78 µM (active) and 11.7 µM (active) in test [19]. For the same compound, the outcome in test [1], in [6], in test [12] and in [13] was inactive.

For `CSc1nc(NC(C)C)nc(NC(C)C)n1`, the result in [1], in test [2], in test [3], in [4], in test [5] and in test [6] was inactive. The outcome in test [7], in test [8], in test [9], in test [10], in test [11] and in test [12] was inactive. Further, the result in [13], in [14], in [15], in test [16], in test [17] and in test [18] was inactive. Besides, the result in test [19] and in test [20] was inactive.

For the compound `CNC(=O)ON=C(C)SC`, the result in test [1], in [2], in test [3], in [4], in test [5] and in test [6] was inactive. Besides, the outcome in test [7], in test [8], in test [9], in test [10], in test [11] and in test [12] was inactive. Besides, the result in test [13], in test [14], in [15], in [16], in test [17] and in test [18] was inactive. The result in test [19] and in [20] was inactive.

As to `CCNc1nc(Cl)nc(NC(C)(C)C#N)n1`, the outcome in test [1], in test [2], in test [3], in test [5], in test [6] and in test [7] was inactive. For the same compound, the outcome in test [8], in test [9], in test [10], in test [11], in test [13] and in test [14] was inactive. For the same compound, the result in test [16], in [17], in test [18] and in test [19] was inactive. For the same compound, the AC50 in test [4] was 9.89 µM (active); in test [12] it was 3.97 µM (active); in [15], 30.8 µM (active); in test [20], 12.2 µM (active).

The values above are taken from PubChem BioAssay (EPA / NIEHS).
